From PMC4552634, “A New Set of Chemical Starting Points with Plasmodium falciparum Transmission-Blocking Potential for Antimalarial Drug Discovery” (PLoS ONE, 2015)
About 3,200 (25%) of roughly 13,000 compounds showed an effect of 50% or more. Some of the results follow.

Test system: P. falciparum stage V gametocytes
Set-up: BacTiter-Glo ATP luminescence viability of purified stage V gametocytes in 384-well plates, per cent inhibition versus DMSO
Settings: 48 h, 5 µM; inhibitor

Question: `COc1ccc(Cl)cc1NC(=O)C(C)Nc1ccc(-c2ccccc2)cc1` (stereo not drawn) [TCMDC-123559] was tested. Which “% Inhibition” value did it give?
Answer: -53.48%

Question: Which “% Inhibition” value does the source give for `COc1ccc(C2C(C(=O)Nc3ccc4c(c3)OCO4)c3cc(OC)c(OC)cc3C(=O)N2C)cc1` (stereo not drawn) [TCMDC-123593] here?
Answer: 37.81%

Question: Which “% Inhibition” value does the source give for `N#Cc1c(N2CCCCCC2)nc(N)c2c(N)nc3c(c12)CC(=O)N3c1ccc(F)cc1` [TCMDC-123902] here?
Answer: 44.67%

Question: With `CC1CCCC(NCc2c(O)ccc3ccccc23)C1` (stereo not drawn) [TCMDC-137601] as the molecule, how does the “% Inhibition” value read?
Answer: 28.2%

Question: With `O=C(NC1CC1)c1cnc(N2CCC(Cc3ccccc3)CC2)c(Cl)c1` [TCMDC-134606] as the molecule, how does the “% Inhibition” value read?
Answer: 6.713%

Question: Which “% Inhibition” value does the source give for `COc1ccc(CCNCCCCCNCCCc2ccc(Cl)cc2)cc1OC` [TCMDC-131278] here?
Answer: 107.5%

Question: For `CC(=O)c1nccc(C)c1N` [TCMDC-139307], which “% Inhibition” value is on record?
Answer: -14.24%

Question: `CCc1[nH]nc(C(=O)NC2CCN(CC3(c4ccc(OC)cc4)CCCCC3)CC2)c1C` [TCMDC-124840] was tested. Which “% Inhibition” value did it give?
Answer: 100.4%

Question: For `CCCCCn1c(Sc2ccc(C#N)c([N+](=O)[O-])c2)nnc1-c1ccccc1` [TCMDC-135606], which “% Inhibition” value is on record?
Answer: 38.34%

Question: For `NC1CCCN(Cc2cccc(-c3ccc(-c4nc5ccc(C(F)(F)F)cc5[nH]4)cc3)c2)C1` (stereo not drawn) [TCMDC-133839], which “% Inhibition” value is on record?
Answer: 50.43%

Question: With `CN1CCN(CCCCNc2c3ccccc3nc3ccccc23)CC1` [TCMDC-137479] as the molecule, how does the “% Inhibition” value read?
Answer: 105.4%

Question: How did the “% Inhibition” value turn out when `CCNCc1ccc(-c2cccc(-c3nc4ccccc4[nH]3)c2)cc1` [TCMDC-132568] was run?
Answer: 85.38%

Question: For `CN1CCN(CCCN(Cc2ccc(-c3ccc(CNCc4ccc5c(c4)OCO5)cc3)cc2)C(=O)Nc2ccccc2)CC1` [TCMDC-140607], which “% Inhibition” value is on record?
Answer: 58.83%

Question: For `COc1ccc(NC(=O)/C=C/c2ccc(Cl)c(C(F)(F)F)c2)cc1OCCN(C(C)C)C(C)C` [TCMDC-139646], which “% Inhibition” value is on record?
Answer: -39.1%

Question: For `Cc1cc(N(C)C)nc(Nc2ccc(NC(=O)c3ccccc3F)cc2)n1` [TCMDC-124725], which “% Inhibition” value is on record?
Answer: 4.015%

Question: Which “% Inhibition” value does the source give for `CC(=O)Nc1ccc(OCCCN(Cc2ccccc2C(F)(F)F)c2ccc(C(F)(F)F)c(C#N)c2)c(Cl)c1` [TCMDC-132785] here?
Answer: 61.05%

Question: Which “% Inhibition” value does the source give for `COc1ccc2cc(C(c3nnnn3CC3CCCO3)N3CCc4ccccc43)c(=O)[nH]c2c1` (stereo not drawn) [TCMDC-123534] here?
Answer: 43.68%

Question: Which “% Inhibition” value does the source give for `O=C(Nc1cccc(Cl)c1Cl)NC1CCN(Cc2cccc(O)c2)CC1` [TCMDC-136485] here?
Answer: -12.42%

Question: With `CN(C)S(=O)(=O)c1ccc(N2CCN(CCC3(c4cccc(F)c4)CCN(C(=O)C(C)(C)C)CC3)CC2)c2nonc12` [TCMDC-135887] as the molecule, how does the “% Inhibition” value read?
Answer: 8.489%

Question: With `Oc1ccc(CN2CCC(NCc3cccc(C(F)(F)F)c3)CC2)cc1` [TCMDC-141655] as the molecule, how does the “% Inhibition” value read?
Answer: -19.37%

Question: Which “% Inhibition” value does the source give for `CN1Cc2ccc(NS(=O)(=O)c3ccc(-c4ccoc4)cc3)cc2C1` [TCMDC-141495] here?
Answer: 67.76%

Question: Which “% Inhibition” value does the source give for `COc1ccc(C2CCN(CCCCNC(=O)c3ccc(NC(=O)c4ccc(Cl)cc4)cc3)CC2)c(OC)c1` [TCMDC-138254] here?
Answer: 47.57%

Question: How did the “% Inhibition” value turn out when `Cc1c(C(=O)C2CC2CN2CCC(N3CCCCC3)CC2)sc2ccccc12` (stereo not drawn) [TCMDC-132576] was run?
Answer: 19.76%

Question: With `COCCNCc1cccc(-c2ccc3c(Nc4ccc(Oc5cccnc5)cc4)ccnc3c2)c1` [TCMDC-138487] as the molecule, how does the “% Inhibition” value read?
Answer: 75%

Question: `CC(CN1CCN(C)CC1)C(=O)Nc1ccc(-c2ccc(-c3nc4ccc(F)cc4[nH]3)cc2)cc1` (stereo not drawn) [TCMDC-136777] was tested. Which “% Inhibition” value did it give?
Answer: 4.283%

Question: Which “% Inhibition” value does the source give for `N#Cc1ccc2c(c1)CCN(CCC1CCC(NC(=O)c3cc4ccccc4[nH]3)CC1)CC2` (stereo not drawn) [TCMDC-139633] here?
Answer: -57.67%

Question: With `O=C(Nc1ccc(-c2cccc(CN3CCC(O)CC3)c2)cc1)c1cccc(Cl)c1` [TCMDC-132665] as the molecule, how does the “% Inhibition” value read?
Answer: -3.105%

Question: `O=C(Nc1ccc(N2CCCCC2)c(Cl)c1)c1ccc(Br)o1` [TCMDC-124350] was tested. Which “% Inhibition” value did it give?
Answer: 9.025%

Question: `COc1ccc2nccc([C@@H](O)CN3CCC(NCCOc4cc(C(F)(F)F)ccc4F)CC3)c2c1` [TCMDC-140658] was tested. Which “% Inhibition” value did it give?
Answer: 14.45%

Question: `CC(C)CNCc1cccc(-c2ccc(CN(C(=O)NCCc3ccccc3)C3CCN(Cc4ccccc4)CC3)cc2)c1` [TCMDC-140622] was tested. Which “% Inhibition” value did it give?
Answer: 85.53%

Question: With `CCc1cc2c(=O)c(-c3nc(C)cs3)c([C@H](N)Cc3ccc(O)cc3)oc2cc1O` [TCMDC-124111] as the molecule, how does the “% Inhibition” value read?
Answer: 0.6377%

Question: With `Cc1cc(N2CCCC2)nc(Nc2ccc(NC(=O)C(C)(C)C)cc2)n1` [TCMDC-124716] as the molecule, how does the “% Inhibition” value read?
Answer: 77.07%

Question: How did the “% Inhibition” value turn out when `CC(=O)c1ccc(S(=O)(=O)N2CCC(C(=O)Nc3ccccc3N3CCCC3)CC2)cc1` [TCMDC-125467] was run?
Answer: -11.47%

Question: `Cc1cccc2[nH]c(-c3ccc(-c4ccc(CN5CCN(CCN6CCOCC6)CC5)cc4)s3)nc12` [TCMDC-133930] was tested. Which “% Inhibition” value did it give?
Answer: 30.2%

Question: For `COc1c(C2CCN(CCN3CCC(CNC(=O)c4ccc(-c5ccc(C#N)cc5)cc4)CC3)CC2)ccc2c1CCCC2` [TCMDC-138859], which “% Inhibition” value is on record?
Answer: 105.9%

Question: `O=C(Nc1ccc(N2CCN(c3ncccc3C(F)(F)F)CC2)nc1)c1cccs1` [TCMDC-125784] was tested. Which “% Inhibition” value did it give?
Answer: 10.79%

Question: With `CCCC(CNCc1cccc(OC(F)(F)F)c1)CNc1cc(=O)c2ccccc2[nH]1` (stereo not drawn) [TCMDC-139429] as the molecule, how does the “% Inhibition” value read?
Answer: 83.68%

Question: For `CS(=O)(=O)c1cccc(-c2cnc3[nH]cc(-c4ccc(C(=O)O)cc4)c3c2)c1` [TCMDC-136271], which “% Inhibition” value is on record?
Answer: 0.4612%

Question: Which “% Inhibition” value does the source give for `CC(C)N(CC(=O)c1ccc(O)c(C(=O)O)c1)Cc1ccccc1` [TCMDC-131774] here?
Answer: 0.6957%

Question: `COc1ccc(Nc2nccc(NCCNC(=O)Nc3cc(C)ccc3C)n2)cc1` [TCMDC-133644] was tested. Which “% Inhibition” value did it give?
Answer: -56.14%

Question: How did the “% Inhibition” value turn out when `Cc1ccccc1C1CCN(C2CCC(NC(=O)/C=C/c3cc(F)ccc3F)CC2)CC1` (stereo not drawn) [TCMDC-133510] was run?
Answer: -90.23%

Question: Which “% Inhibition” value does the source give for `Cc1cc(NCC(C)C)c2[nH]nc(-c3ccccc3)c2n1` [TCMDC-131557] here?
Answer: -38.79%

Question: How did the “% Inhibition” value turn out when `CC1(C)N=C(N)N=C(N)N1OCCNCc1ccc(Cl)cc1` [TCMDC-131628] was run?
Answer: 11.83%

Question: For `CCCCCCNC(=O)C1Cc2c([nH]c3cc(Cl)ccc23)C2(CCN(CCC)CC2)N1` (stereo not drawn) [TCMDC-141297], which “% Inhibition” value is on record?
Answer: -77.49%

Question: With `O=C(NC1CCN(Cc2ccccc2)CC1)c1cc(C(=O)NC2CCN(Cc3ccccc3)CC2)cc(C(=O)NC2CCN(Cc3ccccc3)CC2)c1` [TCMDC-124568] as the molecule, how does the “% Inhibition” value read?
Answer: 67.11%

Question: `Cc1ccc(NC(=O)c2cc(Br)cc(N3CCC(N(C)C)CC3)c2)cc1F` [TCMDC-135144] was tested. Which “% Inhibition” value did it give?
Answer: -10.77%

Question: How did the “% Inhibition” value turn out when `FC(F)(F)c1ccc2nccc(NN=Cc3cccnc3)c2c1` [TCMDC-142021] was run?
Answer: -27.85%

Question: How did the “% Inhibition” value turn out when `COc1cccc2cc(C(=O)N[C@@H](CC(C)C)C(=O)N[C@H](/C=N/NC(=O)Cc3cccnc3)CCc3ccccc3)oc12` [TCMDC-135634] was run?
Answer: -9.897%

Question: How did the “% Inhibition” value turn out when `CCn1cnc2c(N3CCCC3=O)cc(C(=O)N[C@@H](Cc3ccccc3)[C@H](O)CNC3CCCCC3)cc21` [TCMDC-135231] was run?
Answer: -30.5%

Question: `O=C(NCC1CCC(C(=O)NC2CCCc3ccccc32)CC1)c1ccc(O)c(-c2ccc(Cl)c(Cl)c2)c1` (stereo not drawn) [TCMDC-140891] was tested. Which “% Inhibition” value did it give?
Answer: 17.3%

Question: `Cc1ccc(CN2CCN(Cc3cccc(NC(=O)c4cccs4)c3)CC2)cc1C` [TCMDC-141888] was tested. Which “% Inhibition” value did it give?
Answer: 86.1%

Question: How did the “% Inhibition” value turn out when `O=[N+]([O-])c1ccc(Nc2nc(NCc3ccccc3)nc(N/N=C/c3ccccc3[N+](=O)[O-])n2)cc1` [TCMDC-124208] was run?
Answer: 9.563%

Question: Which “% Inhibition” value does the source give for `COc1ccc2nc3cc(Cl)ccc3c(Nc3ccc(Sc4ccc(Nc5c6ccc(Cl)cc6nc6ccc(OC)cc56)cc4)cc3)c2c1.Cl` [TCMDC-137673] here?
Answer: -84.83%

Question: `COc1ccc2ncc(F)c(CCN3CCC(NCc4cc5c(cn4)OCCS5)CC3)c2c1` [TCMDC-134569] was tested. Which “% Inhibition” value did it give?
Answer: 54.76%

Question: `NC1CCN(Cc2ccc(-c3ccc(-c4nc5ccccc5[nH]4)cc3)cc2)C1.O=C(O)C(F)(F)F` (stereo not drawn) [TCMDC-133868] was tested. Which “% Inhibition” value did it give?
Answer: 102.2%

Question: For `CCCCNc1cc(NCCCC)c2c(n1)[nH]c1ccccc12` [TCMDC-131827], which “% Inhibition” value is on record?
Answer: -13.41%

Question: How did the “% Inhibition” value turn out when `COc1cc2nc(NCC3CCCCC3)nc(NCc3ccccc3)c2cc1OC` [TCMDC-132014] was run?
Answer: 59.54%

Question: How did the “% Inhibition” value turn out when `Clc1ccc2nccc(N3CCC(CN4CCC(c5c[nH]c6ccccc56)CC4)CC3)c2c1` [TCMDC-134281] was run?
Answer: 0.1691%

Question: How did the “% Inhibition” value turn out when `O=C(NC1CCN(Cc2ccccc2)CC1)c1ccc(-c2nc3cc(Cl)c(Cl)cc3[nH]2)s1` [TCMDC-140086] was run?
Answer: -3.887%

Question: Which “% Inhibition” value does the source give for `CN(CCON1C(N)=NC(N)=NC1(C)C)c1ccccc1` [TCMDC-131733] here?
Answer: 4.514%

Question: Which “% Inhibition” value does the source give for `CN(Cc1ccc(C#N)cc1)C1CCN(c2cc(NC(=O)c3ccc(F)cc3)ccn2)CC1` [TCMDC-134978] here?
Answer: 9.957%

Question: How did the “% Inhibition” value turn out when `O=C(CCC1CCCC1)N(Cc1ccc(-c2ccc(CNCCc3ccccn3)cc2)cc1)CC1CCCCN1` (stereo not drawn) [TCMDC-141445] was run?
Answer: 104.1%

Question: For `Cc1ccc(NC(=O)c2ccc(CN3CCCN(CCC(C)C)CC3)cc2)cc1C` [TCMDC-136443], which “% Inhibition” value is on record?
Answer: -19.3%

Question: With `CC(C)(C)CN1C(=O)C(c2ccccc2)(c2ccccc2)N=C1N` [TCMDC-136760] as the molecule, how does the “% Inhibition” value read?
Answer: 24.92%

Question: For `O=C(NCCN1CCCCC1)c1ccc(CNC(=O)c2ccc(O)c(-c3cccc(C(F)(F)F)c3)c2)cc1` [TCMDC-140817], which “% Inhibition” value is on record?
Answer: 7.187%

Question: For `O=C(Nc1ccccc1Cc1ccccc1)c1ccccc1[N+](=O)[O-]` [TCMDC-124438], which “% Inhibition” value is on record?
Answer: 42.41%
